# RORg inh – blocks mouse ROR gamma transcriptional activity. P51450. Drosophila S2 Gal4-RORgamma UAS-luciferase reporter, 20 h. Potency, µM (titrated, usually from 53.6 µM), usual class: inhibitors. hit rate 5.4% among 310,000. AID 2551; note: nearly all actives have a fitted effect of over 60% in size
# Target sequence (P51450 whole entry, looked up, the tested form may be a part): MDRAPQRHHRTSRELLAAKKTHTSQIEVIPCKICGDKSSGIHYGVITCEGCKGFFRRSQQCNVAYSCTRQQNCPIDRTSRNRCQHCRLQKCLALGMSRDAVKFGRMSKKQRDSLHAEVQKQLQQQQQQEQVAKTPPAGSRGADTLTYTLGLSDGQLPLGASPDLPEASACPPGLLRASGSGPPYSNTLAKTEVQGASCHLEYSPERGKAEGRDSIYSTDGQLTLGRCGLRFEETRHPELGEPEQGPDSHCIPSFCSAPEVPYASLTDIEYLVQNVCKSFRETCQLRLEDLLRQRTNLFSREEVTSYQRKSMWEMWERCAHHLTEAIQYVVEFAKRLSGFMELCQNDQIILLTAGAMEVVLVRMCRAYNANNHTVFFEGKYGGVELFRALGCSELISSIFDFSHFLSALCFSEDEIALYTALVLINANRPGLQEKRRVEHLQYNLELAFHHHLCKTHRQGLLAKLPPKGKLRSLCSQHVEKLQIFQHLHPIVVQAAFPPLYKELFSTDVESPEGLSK
#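 In this cell-based reporter format, copper sulfate (700 uM final) drives Gal4–ROR gamma fusion expression from a metallothionein promoter in Drosophila Schneider cells; compounds preincubated 1 hr, reporter read after 20 hr at ambient temperature.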
# ALDH1A1 inh – inhibitors of human aldehyde dehydrogenase 1A1; Potency, µM (doses to about 75.3 µM), hits mostly inhibitors; Purified ALDH1A1, NADH fluorescence, propionaldehyde substrate; AID 1030; hit rate 7.3% among 220,000; P00352; active = well fitted inhibition curve with a large enough effect, not every such curve was filed as active; inconclusive = small, poorly fitted or top-dose-only effect, or another doubt; inactive = no such curve, though single readings can be large or run the other way
# Gal4-VP16 FLuc – counter-screen for ROR gamma inhibitors: Gal4-VP16 reporter; Drosophila S2 Gal4-VP16 UAS-luciferase, luminescence, 20 h; Potency, µM (doses to about 53.6 µM), actives largely listed as inhibitors; hit rate 3.5% among 310,000; AID 2546;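 note: Gal4-VP16 expression switched on by copper sulfate through the metallothionein promoter; nearly all actives have a fitted effect of over 50% in size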
# PLK1 PBD block – inhibitors of human PLK1 polo-box domain binding. Plk1 PBD binding of FITC phosphopeptide, fluorescence polarization. Potency, µM, most hits filed as inhibitors. P53350. AID 720504. hit rate 2.8% among 360,000; note: series mostly up to about 57 µM; nearly all actives have a fitted effect of over 65% in size
# Sfp PPTase inh – inhibitors of Bacillus subtilis Sfp phosphopantetheinyl transferase; hit rate 3.5% among 310,000; Biochemical Sfp PPTase activity, qHTS; Q9F4F7; Potency, µM, hits mostly inhibitors;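 note: the enzyme is Sfp with the accession as filed and its product quenches rhodamine fluorescence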
#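 Compounds were incubated with enzyme (final 15 nM) for 15 min at room temperature before substrate addition started the reaction. Fluorescence at 525 nm excitation, 598 nm emission was recorded immediately and after 30 minutes.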
# Numbers stand for hits; – = inactive; ? = inconclusive; · = no result given; ! = not active in a repeat; [ ] = dose if it differs, or a comment. Sampled rows, rich in hits. Any-hit rate of the full collection: about 12%. Unless noted, calls come from the whole dose curve; as a rule, active = well fitted curve in the direction sought with a large enough effect; inconclusive = small, poorly fitted or top-dose-only effect, or another doubt; inactive = no such curve, though single readings can be large; an effect the other way counts as inactive or inconclusive.
SMILES,RORg inh,ALDH1A1 inh,Gal4-VP16 FLuc,PLK1 PBD block,Sfp PPTase inh
Cc1cc(C)nc(Nc2nc(C)c3cc4c(cc3n2)OCO4)n1,7.1µM,?,7.1µM,–,–
O=C(NNC(=O)C1CC2CCC1C2)c1sc2ccccc2c1Cl (stereo not given),?,25.1µM,?,–,–
Cc1nnc(SCC(=O)NC2CCCCC2)n1N,·,·,·,–,·
O=C(CCCl)Nc1nnc(SCC(=O)NC2CCCC2)s1,–,·,2µM,–,–
NC(CCc1ccccc1)c1csc(NC(=O)NCC2CCCCC2)n1 (stereo not given),·,·,·,–,·
COc1ccc(C(=O)N2CCC[C@@]3(CCN(Cc4ccc(C#N)cc4)C3)C2)cc1,–,?,–,·,–
COc1cc(/C=C2/C(=O)NN(c3ccc(C)c(Cl)c3)C2=O)cc([N+](=O)[O-])c1O,–,·,–,?,–
COc1cc(OC)cc(-c2nnc(NC(=O)c3ccc4c(c3)OCCO4)o2)c1,0.316µM,·,0.631µM,–,–
CCCCN(C=O)c1c(CC)nc2ccc(C(=O)N3CCCCC3)cn12,·,·,·,–,·
C[C@H]1CN([C@@H](C)CO)C(=O)CCCn2cc(nn2)CO[C@@H]1CN(C)C(=O)Nc1ccc2c(c1)OCO2,·,·,·,–,·
Cc1cccc(-n2cc(-c3ccccc3)[nH]c2=S)c1,2.5µM,·,7.1µM,–,–
CCc1n[nH]c(=S)n1/N=C/c1cc(Br)c(O)c(OC)c1,–,·,–,–,79µM
CC1=C(C(=O)c2ccccc2)C(c2ccc(OC(F)F)cc2)NC(=S)N1 (stereo not given),–,1.12µM,–,23.8µM,–
Cc1cc(Br)cn2c(Cc3ccsc3)c(-c3cccc(Br)c3)nc12,·,·,·,–,·
COc1ccc(C(=S)N2CCOCC2)cc1OC(=O)c1ccccc1Cl,–,·,–,19µM,56µM
Cc1cc([N+](=O)[O-])cc2c1NC(=O)C2(O)N1CCCC(C)C1 (stereo not given),–,·,–,–,–
C=CC1=C2C=C(C3CC3)N(C3CCCCC3)C=C2C(=O)C(C)(OC(=O)c2ccco2)C1=O (stereo not given),·,–[13.5 µM],·,·,–
Cc1ccc(/C=C2\CCCC3=C2NC(=S)NC3c2ccc(C)cc2)cc1 (stereo not given),–,?,–,?,25µM
Cc1cc(NC(=O)C(C)SCC(=O)N(C)CC(=O)Nc2ccc(Br)cc2C)no1 (stereo not given),12.6µM,·,12.6µM,–,–
CC(C)=C1C2CCC1C1C(=O)N(c3nc(-c4ccc(C(C)C)cc4)c(C)s3)C(=O)C21 (stereo not given),–,–,?,–,–
CCOc1ccc(NC(=S)NC(=O)/C=C/c2ccc(C)cc2)c([N+](=O)[O-])c1,–,?,–,–,–
O=C(Nc1ccccc1F)c1ccc(-c2cccc([N+](=O)[O-])c2)o1,–,·,?,–,–
CCCCc1ccc(/C=C2\C(=O)c3ccccc3C(O)=C2C(=O)OCC)cc1,10µM,?,–[0.365 µM],·,3.16µM
CCCCCCCCCCCCC/C=C/[C@@H](O)[C@@H](N)CO,–,–,–,–,79µM!
Clc1ccc(-c2nnc(-c3ccc(Br)cc3)c(N3CCSCC3)n2)cc1,–,–,–,–,–
SMILES,RORg inh,ALDH1A1 inh,Gal4-VP16 FLuc,PLK1 PBD block,Sfp PPTase inh
CCc1nc2ccc(C(=O)NCCOc3ccc(OC)cc3)cn2c1N(CC)Cc1ccc(OC)c(OC)c1,·,·,·,–,·
O=Cc1ccc(N2CCCC2)c(F)c1,–,1.6µM,–,–,–
O=C(/C=C/c1cccs1)N1CCN(c2ccc(O)cc2)CC1,–,?,–[10 µM],–,44.7µM
CCc1cc(C(=O)N2CCCC(CO)(Cc3ccc(F)cc3)C2)n(C)n1 (stereo not given),–,·,–,–,–
Cn1c(/C(C#N)=C(\O)c2ccc(Cl)s2)nc2ccccc21,2µM,·,4.47µM,–,–
O=C(c1cc(-c2ccc(Cl)cc2Cl)on1)N1CCOCC1,10µM,–,?,–,–
CC(=O)Nc1ccc(Nc2nc(-c3sc(NC(C)=O)nc3C)cs2)cc1,?,·,–,23.8µM,?
CN(C)CCC(=O)c1cccc(Br)c1,?,0.04µM,–,9.5µM,?
COc1ccc(C(=O)NCc2nnc(SCC(=O)c3ccccc3)o2)cc1,–,·,–,–,–
O=C(O)c1ccc(Cl)c(NC(=S)NC(=O)c2ccccc2[N+](=O)[O-])c1,–,22.4µM,–,?,50.1µM
O=C(NNc1ccnc2cc(Cl)ccc12)C1CCCCC1,–,–,?,–,–
COc1ccccc1-c1cc(C(F)(F)F)nc(S(=O)(=O)CCCC(=O)NC(C)C)n1,4.5µM,–,7.1µM,?,–
CC(=O)C1=C(O)C2(C)c3c(O)c(C)c(O)c(C(C)=O)c3OC2CC1=O (stereo not given),·,·,·,–,·
COc1ccc(CC(=O)Nc2nc3ccccc3s2)cc1S(=O)(=O)N1CCOCC1,–[10 µM],–,–,21.2µM,–
CCCN1C(=O)c2cc(C(=O)NC3CCCCCC3)ccc2C1O (stereo not given),–,16µM,–,–,–
CC1=NN(C(=O)Cc2ccccc2)C(O)(c2ccccc2)C1 (stereo not given),–,–,–,–,–
Cc1ccccc1CSCC(=O)c1c(N)n(C)c(=O)n(C)c1=O,?,–,–,–,–
CCN(CC)C(=O)[C@H]1C[C@H](CC(=O)NC(C)(C)C)C(=O)N2CCc3c([nH]c4cc(CCC(=O)N(C)C)ccc34)[C@]12C,·,·,·,–,·
CCNc1ncc2nc(-c3ccc(OC)cc3)c(=O)n(Cc3cccc(OC)c3)c2n1,–,?,–,·,–
CCCCNC(=S)NNC(=O)c1csc(C)c1,–,–,–,–,–

# Compound activity (PubChem BioAssay)
